Rows were chosen to be rich in hits. Some 4.2% of all compounds tested hit in one or more screens of this group.
AHR act: activates the human aryl hydrocarbon receptor; P35869; AHR-responsive luciferase reporter cells, luminescence; activation, % at 5 µM; 320,000 compounds, 2.5% hits; AID 2796; in the data active = activation above about 47%
Target sequence (P35869 whole entry, looked up): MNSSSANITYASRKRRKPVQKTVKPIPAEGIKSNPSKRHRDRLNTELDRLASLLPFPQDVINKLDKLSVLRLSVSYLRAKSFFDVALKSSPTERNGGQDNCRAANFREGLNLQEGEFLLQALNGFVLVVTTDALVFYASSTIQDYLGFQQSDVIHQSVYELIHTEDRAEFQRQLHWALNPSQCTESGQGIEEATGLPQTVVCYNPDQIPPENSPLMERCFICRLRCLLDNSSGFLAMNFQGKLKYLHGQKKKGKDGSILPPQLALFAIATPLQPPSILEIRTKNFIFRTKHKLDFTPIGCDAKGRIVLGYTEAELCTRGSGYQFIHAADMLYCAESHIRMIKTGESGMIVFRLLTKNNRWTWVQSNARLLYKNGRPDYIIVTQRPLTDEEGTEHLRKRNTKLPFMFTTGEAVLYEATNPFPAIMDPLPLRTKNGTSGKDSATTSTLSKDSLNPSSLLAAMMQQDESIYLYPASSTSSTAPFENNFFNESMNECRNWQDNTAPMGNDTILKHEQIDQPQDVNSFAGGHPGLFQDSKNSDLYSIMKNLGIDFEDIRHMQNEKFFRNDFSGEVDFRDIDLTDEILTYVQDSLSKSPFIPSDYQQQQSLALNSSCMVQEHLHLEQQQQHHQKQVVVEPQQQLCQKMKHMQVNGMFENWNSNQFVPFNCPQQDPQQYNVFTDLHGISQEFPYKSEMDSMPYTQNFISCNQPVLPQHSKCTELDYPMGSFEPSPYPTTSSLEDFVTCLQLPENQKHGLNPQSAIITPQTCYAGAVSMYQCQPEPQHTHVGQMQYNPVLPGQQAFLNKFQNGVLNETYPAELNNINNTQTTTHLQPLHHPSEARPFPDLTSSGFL
esBAF inh: SWI/SNF esBAF complex inhibition; mouse ES cells, Bmi1-luciferase knock-in reporter, 24 h; 100% = twice the neutral-well signal; reporter increase, % at 12.5 µM; 350,000 compounds, 2% hits; in the data active = activation above about 40%; inconclusive = no clear call, values can overlap the other calls;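 also: a rise in the Bmi1 reporter signal indicates esBAF inhibition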
Wnt act: Wnt/beta-catenin pathway activation; Wnt/beta-catenin reporter cell assay, activator, plate reader; activation, % at 9.35 µM; 300,000 compounds, 1.2% hits; AID 743398; in the data active = activation above about 30%, passing the limit was not always enough; inconclusive = no clear call, values can overlap the other calls
FXN GAA850 act: increases GAA850 frataxin promoter reporter activity. HEK293 lucGAA850 FXN promoter luciferase reporter, 24 h; percent of 10 µM SAHA response. activation, % at 6 µM. 360,000 compounds, 0.56% hits. AID 540364;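 active = activation above the average of all compounds screened plus 3 SD, cutoff fixed separately per campaign, cut at about 7.5% in these data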
MITF TRPM1 HTS: increases MITF-driven TRPM1 promoter luciferase signal; SK-MEL-5 TRPM1-promoter luciferase, 24 h; % of positive control, neutral wells = 0; activation, % at 12.5 µM; 300,000 compounds, 0.75% hits; AID 588334;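 active = mean activation of at least 80% with every replicate also reaching 80%; inconclusive = mean reaches 80% but some replicate falls short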
GAA30 FXN cntr: counter-screen for GAA850 frataxin promoter activators: GAA30 promoter activation; shares compounds with FXN GAA850 act; HEK293 lucGAA30 FXN promoter luciferase, 24 h; DMSO = 0%, 5 µM ipriflavone = 100%; activation, % at 6 µM; 1,900 compounds, 66% hits; AID 588350;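 active = mean activation above the mean of solvent-only control wells plus 3 SD, cut at about 22% in these data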;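 also: counterscreen of GAA850 promoter hits where activity marks nonselective or luminescence artifacts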
FXN GAA850 conf: GAA850 FXN promoter activation confirmation; shares compounds with FXN GAA850 act; HEK293 lucGAA850 FXN promoter luciferase reporter, 24 h; 100% = activation by SAHA; activation, % at 6 µM; 1,900 compounds, 86% hits; AID 588351;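 active = mean activation above a set limit taken from the primary screen, cut at about 8% in these data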
Of the large screens only hits and unclear results are named; the others gave an inactive call (follow-up assays come after a bar, where shown).

C[C@H](CO)N1C[C@H](C)[C@@H](CN(C)S(=O)(=O)c2cn(C)cn2)Oc2ccc(NC(=O)Nc3ccc(C(F)(F)F)cc3)cc2C1=O	none (no result: AHR act, Wnt act, FXN GAA850 act, MITF TRPM1 HTS)
Cc1c(C(=O)Nc2cccnc2Cl)oc2ccccc12	esBAF inh 48, FXN GAA850 act 7.8 | GAA30 FXN cntr 128 | FXN GAA850 conf 42
CC(C)C[C@@]12C(=O)N(c3cccc(Br)c3)C(=O)N1[C@H](c1ccc(F)cc1)[C@@H]1C(=O)N(C3CCCCC3)C(=O)[C@@H]12	FXN GAA850 act 10.7 | GAA30 FXN cntr inactive | FXN GAA850 conf 10.0
c1cncc(-c2nc3ccccc3s2)c1	esBAF inh inconclusive, Wnt act inconclusive, FXN GAA850 act 7.7, MITF TRPM1 HTS 85.1 | GAA30 FXN cntr 86.3 | FXN GAA850 conf 27.6
O=C(Cc1ccccc1)NCC1COc2ccccc2O1 (stereo unspecified)	none (no result: esBAF inh)
CN(C)C(=O)C[C@@H]1C[C@H]2c3cc(NS(C)(=O)=O)ccc3O[C@H]2[C@H](CO)O1	none (no result: AHR act, Wnt act, FXN GAA850 act, MITF TRPM1 HTS)
O=C1Nc2ccc(Br)cc2/C1=C/C(=O)c1ccc2c(c1)OCO2	AHR act 70, FXN GAA850 act 11 (no result: esBAF inh) | GAA30 FXN cntr inactive | FXN GAA850 conf 9.9
CCCN(C)C[C@H]1Oc2cc(-c3ccc(C)cc3)ccc2S(=O)(=O)N([C@@H](C)CO)C[C@H]1C	none (no result: AHR act, Wnt act, FXN GAA850 act, MITF TRPM1 HTS)
Cc1noc(C)c1NC(=O)N(C)C[C@@H]1OCCCC[C@@H](C)Oc2ccc(NS(=O)(=O)c3c(C)noc3C)cc2C(=O)N([C@H](C)CO)C[C@H]1C	none (no result: AHR act, Wnt act, FXN GAA850 act, MITF TRPM1 HTS)
COc1cccc(/C=N/Nc2ccc([N+](=O)[O-])cc2)c1O	Wnt act 39.9, FXN GAA850 act 8.1, MITF TRPM1 HTS 104.3 | GAA30 FXN cntr 105.7 | FXN GAA850 conf 35.0
O=C(O)C[C@H]1C[C@H]2c3cc(NC(=O)NC4CCCCC4)ccc3O[C@H]2[C@H](CO)O1	none (no result: AHR act, Wnt act, FXN GAA850 act, MITF TRPM1 HTS)
CCCOc1ccc(-c2c(=O)n(O)c3ccccc3[n+]2[O-])cc1	esBAF inh 50, FXN GAA850 act 11 (no result: MITF TRPM1 HTS) | GAA30 FXN cntr 95 | FXN GAA850 conf 31
CCOc1ccc(NC(C(=O)Nc2cccc(C(C)=O)c2)c2ccccc2)cc1 (stereo unspecified)	none (no result: esBAF inh)
CC1(C)CC(=O)C=C(c2cccc3c2oc2ccccc23)C1	FXN GAA850 act 9.6 | GAA30 FXN cntr 61 | FXN GAA850 conf 26
COc1ccc(O)c(/C=N/Nc2nc(Nc3ccccc3)nc(-n3nc(C)cc3C)n2)c1	FXN GAA850 act 8.7 (no result: esBAF inh, Wnt act) | GAA30 FXN cntr inactive | FXN GAA850 conf 16.1
COc1ccc(S(=O)(=O)N(C)C[C@H]2Oc3ccc(NC(=O)Cc4cn(C)c5ccccc45)cc3C(=O)N([C@H](C)CO)C[C@H]2C)cc1	none (no result: AHR act, Wnt act, FXN GAA850 act, MITF TRPM1 HTS)
CCN(C[C@H]1N[C@@](CC)(C(=O)OC)[C@H]2C(=O)N(Cc3ccccc3)C(=O)[C@@H]12)S(=O)(=O)c1ccc(OC)cc1	FXN GAA850 act 11 | GAA30 FXN cntr inactive | FXN GAA850 conf 9.0
Cc1nn(-c2ccccc2)c(Cl)c1C1C(C#N)=C(N)OC2=C1C(=O)CC(C)(C)C2 (stereo unspecified)	none
Cc1cc(C)nc(N/N=C/c2ccccc2OCc2ccc([N+](=O)[O-])cc2)n1	Wnt act inconclusive
CCc1ccc(/C=N/Nc2ncnc3nc[nH]c23)cc1	Wnt act 53, FXN GAA850 act 11 | GAA30 FXN cntr 132 | FXN GAA850 conf 54
CN(/N=C/c1ccncc1)c1cnc2ccccc2n1	Wnt act 37, FXN GAA850 act 9.6 (no result: esBAF inh) | GAA30 FXN cntr 105 | FXN GAA850 conf 29
CC(C)Nc1oc(-c2cccc3ccccc23)nc1C#N	FXN GAA850 act 8.6, MITF TRPM1 HTS 85.7 (no result: Wnt act) | GAA30 FXN cntr 96.6 | FXN GAA850 conf 35.7
Cc1ccc(C(=O)OCc2cc3ccccc3[nH]c2=O)cc1	none (no result: Wnt act)
Cc1c(CCOC(=O)C23CC4CC(CC(C)(C4)C2)C3)sc[n+]1CC(=O)c1ccccc1	FXN GAA850 act 8.3 | GAA30 FXN cntr 31 | FXN GAA850 conf 20
CC(C)CN(C[C@H]1N[C@H](CO)[C@H]1c1ccccc1)C(=O)CN(C)C	none (no result: AHR act, Wnt act, FXN GAA850 act, MITF TRPM1 HTS)
CCc1cccc(C)c1NC(=O)CN1C(=O)c2ccccc2S1(=O)=O	FXN GAA850 act 17.5 | GAA30 FXN cntr inactive | FXN GAA850 conf inactive
CN(C)C(=O)c1cccc(-c2ccc3c(c2)[C@H]2[C@H](CCN2C(=O)Cc2ccccc2)[C@@H](CO)N3)c1	none (no result: AHR act, Wnt act, FXN GAA850 act, MITF TRPM1 HTS)

High-throughput results deposited in PubChem BioAssay by several laboratories.
